“And” between values parts separate entries of the source, which are not always exact repeats. Equal values may be shown once. Records with an inconclusive call do not appear. The source made the active and inactive calls. The calls were made as follows: active = hit-call score of the fitted dose curve at least 0.9, where 1 is the maximum; inconclusive = response in the unintended direction; inactive = score below 0.9.

What is called AC50 is the midpoint of the concentration-response curve, whichever way the signal moves.

The nature of experiment [1]: TOX21_p53_BLA_p2_viability: Viability Assessment in the Tox21 HCT-116 p53 Agonism Beta-lactamase Assay, Phase 2 (AID 2283591).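 Also: actives lower the ATP signal meaning cytotoxicity.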 A digest of the protocol: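 HCT116 p53-bla cells, 4000/well, dosed after 5 h plating (217-fold dilution of DMSO stocks) and incubated 16 h at 37C. Viability taken as cellular ATP by CellTiter-Glo luminescence after 30 min RT; signal loss marks cytotoxicity.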

The target in experiment [2] is Cellular tumor antigen p53 (Homo sapiens) (UniProt P04637). The experiment in a line: TOX21_p53_BLA_p2_ratio: Tox21 HCT-116 p53 Agonism Beta-lactamase Assay, Ratio, Phase 2 (AID 2283592). Put shortly:
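An inducible beta-lactamase reporter in HCT116 cells signals p53 pathway activation. After 16 h chemical exposure at 37C, cells load CCF4-AM substrate for 2 h at room temperature; activity is the cleaved/uncleaved emission ratio relative to DMSO.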

Experiment [3] in a line: TOX21_p53_BLA_p3_viability: Viability Assessment in the Tox21 HCT-116 p53 Agonism Beta-lactamase Assay, Phase 3 (AID 2283593).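 Also: cells exposed to compound for 16 h before reading.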 A digest of the protocol:
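HCT116 cells, 4000/well, dosed 5 h after plating by pin transfer (217-fold dilution from DMSO stock) and incubated 16 h at 37C, 5% CO2. Viability read as ATP luminescence with CellTiter-Glo after 30 min at room temperature.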

In experiment [4] the target is Cellular tumor antigen p53 (Homo sapiens) (UniProt P04637). The experiment in a line: TOX21_p53_BLA_p3_ratio: Tox21 HCT-116 p53 Agonism Beta-lactamase Assay, Ratio, Phase 3 (AID 2283596). A digest of the protocol:
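HCT116 p53-bla cells (4000/well) given compound in DMSO (217-fold dilution) after 5 h, incubated 16 h at 37C. CCF4-AM substrate 2 h at room temperature; 460/530 nm emission ratio, gain fitted against DMSO.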

Experiment [5] can be described thus: TOX21_p53_BLA_p4_viability: Viability Assessment in the Tox21 HCT-116 p53 Agonism Beta-lactamase Assay, Phase 4 (AID 2283597).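 Also: hits lower the luminescence signal meaning cytotoxicity.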 Put shortly:
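Compound exposure of HCT116 cells lasts 16 h at 37C, 5% CO2, with DMSO stocks diluted 217-fold. Cellular ATP is then quantified by CellTiter-Glo luminescence after 30 min at room temperature.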

Experiment [6] concerns the target Cellular tumor antigen p53 (Homo sapiens) (UniProt P04637). The experiment in a line: TOX21_p53_BLA_p5_ratio: Tox21 HCT-116 p53 Agonism Beta-lactamase Assay, Ratio, Phase 5 (AID 2283599). A digest of the protocol: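 HCT-116 p53-bla cells (4000/well) plated 5 h, dosed with compound (217-fold DMSO dilution) for 16 h at 37 C; CCF4-AM substrate 2 h at room temperature. Activity is the 460/530 nm emission ratio (405 nm excitation), fitted in gain-of-signal direction versus DMSO.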

A short description of experiment [7]: TOX21_p53_BLA_p5_viability: Viability Assessment in the Tox21 HCT-116 p53 Agonism Beta-lactamase Assay, Phase 5 (AID 2283600). Put shortly: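 Counter-readout for cytotoxicity: ATP-dependent luminescence from CellTiter-Glo, read in the beta-lactamase wells after 30 min at RT, following a 16 h compound exposure at 37C.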
In experiment [8] the target is Cellular tumor antigen p53 (Homo sapiens) (UniProt P04637). The experiment in a line: TOX21_p53_BLA_p4_ratio: Tox21 HCT-116 p53 Agonism Beta-lactamase Assay, Ratio, Phase 4 (AID 2283601). Put shortly: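 HCT-116 p53 beta-lactamase reporter cells (4000/well) preincubated 5 h, then compound (217-fold dilution of DMSO stock) for 16 h at 37C. CCF4-AM substrate added 2 h at room temperature; 460/530 nm emission ratio fitted upward versus DMSO.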
Chain of Cellular tumor antigen p53 (Homo sapiens) (P04637 whole entry, looked up): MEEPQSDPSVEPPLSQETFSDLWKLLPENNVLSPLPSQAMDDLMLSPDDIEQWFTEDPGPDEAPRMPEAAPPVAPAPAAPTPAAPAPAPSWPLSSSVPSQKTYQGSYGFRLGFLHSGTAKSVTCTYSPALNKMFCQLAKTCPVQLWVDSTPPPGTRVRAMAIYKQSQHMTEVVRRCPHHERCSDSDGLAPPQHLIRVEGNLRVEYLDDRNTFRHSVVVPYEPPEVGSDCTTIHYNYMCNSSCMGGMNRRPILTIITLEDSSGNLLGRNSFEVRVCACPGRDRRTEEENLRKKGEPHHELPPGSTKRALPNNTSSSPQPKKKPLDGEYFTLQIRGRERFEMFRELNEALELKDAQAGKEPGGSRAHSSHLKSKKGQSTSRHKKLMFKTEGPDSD

On to `CCCC(=O)OC(C(Cl)(Cl)Cl)P(=O)(OC)OC` (configuration not stated), for which the call in experiment [1], in experiment [2], in experiment [3], in experiment [4], in experiment [5] and in experiment [6] was inactive. In addition, the outcome in experiment [7] and in experiment [8] was inactive.
Regarding `CCOC(=O)NC(C)(C)Cc1ccc(Cl)cc1`, the compound was classed as inactive in experiment [1], in experiment [2], in experiment [3], in experiment [4], in experiment [5] and in experiment [6]. Besides, the outcome in experiment [7] and in experiment [8] was inactive.
`CN`: the outcome in experiment [1], in experiment [2], in experiment [3], in experiment [4], in experiment [5] and in experiment [6] was inactive. For the same compound, the outcome in experiment [7] and in experiment [8] was inactive.
Consider `CCCCCCCCCCCC[N+](C)(C)CCOc1ccccc1`, for which the AC50 is 28.1 µM (active) and 30.3 µM (active) in experiment [1]; 33.3 µM (active) and 40.8 µM (active) in experiment [2]; 53 µM (active) and 22.3 µM (active) in experiment [3]; 84.4 µM (active) and 43.8 µM (active) in experiment [4]; 37.5 µM (active) and 16.3 µM (active) in experiment [5]; 85.4 µM (active) and 44.8 µM (active) in experiment [6]. In addition, the half-maximal activity concentration (AC50) in experiment [7] was 54.3 µM (active) and 33.6 µM (active).
Consider `ClC(Br)Br`, for which the call in experiment [1], in experiment [2], in experiment [3], in experiment [4], in experiment [5] and in experiment [6] was inactive. Also, the call in experiment [7] and in experiment [8] was inactive.
Take `COC(=O)[C@]12CCC(C)(C)C[C@H]1[C@H]1C(=O)C=C3[C@@]4(C)C=C(C#N)C(=O)C(C)(C)[C@@H]4CC[C@@]3(C)[C@]1(C)CC2`: the AC50 in experiment [1] is 1.83 µM (active); in experiment [2], 29.2 µM (active); in experiment [3], 1.37 µM (active); in experiment [4] it was 15.3 µM (active); in experiment [5], 1.99 µM (active); in experiment [6], 31.7 µM (active). In addition, the figures for the concentration at half-maximal activity (AC50) in experiment [7] and in experiment [8] were 2.57 µM (active) and 7.4 µM (active), respectively.
Turning to `CC(=O)O[C@H]1C[C@H](O[C@H]2[C@@H](O)C[C@H](O[C@H]3[C@@H](O)C[C@H](O[C@H]4CC[C@@]5(C)[C@H](CC[C@@H]6[C@@H]5C[C@@H](O)[C@]5(C)[C@@H](C7=CC(=O)OC7)CC[C@]65O)C4)O[C@@H]3C)O[C@@H]2C)O[C@H](C)[C@H]1O[C@@H]1O[C@H](CO)[C@@H](O)[C@H](O)[C@H]1O`, the half-maximal activity concentration (AC50) in experiment [1] was 0.109 µM (active); in experiment [3], 0.0857 µM (active); in experiment [5], 0.121 µM (active); in experiment [7] it was 0.0758 µM (active). For the same compound, the result in experiment [2], in experiment [4], in experiment [6] and in experiment [8] was inactive.
For the compound `Cc1ccccc1`, the compound was called inactive in experiment [1], in experiment [2], in experiment [3], in experiment [4], in experiment [5] and in experiment [6]. Moreover, the outcome in experiment [7] and in experiment [8] was inactive.
For `CC(Cl)C(=O)O` (configuration not stated), the compound was classed as inactive in experiment [1], in experiment [2], in experiment [3], in experiment [4], in experiment [5] and in experiment [6]. In addition, the compound was called inactive in experiment [7].
Consider `C/C(=C\c1csc(C)n1)[C@@H]1C[C@@H]2O[C@]2(C)CCC[C@H](C)[C@H](O)[C@@H](C)C(=O)C(C)(C)[C@@H](O)CC(=O)O1`, for which the compound was classed as inactive in experiment [1], in experiment [3], in experiment [5] and in experiment [7]. Besides, the AC50 was 0.0698 µM (active) in experiment [2], 0.0123 µM (active) in experiment [4], 0.732 µM (active) in experiment [6] and 0.0121 µM (active) in experiment [8].
Turning to `CCCCCCC[CH2][Sn]([Cl])([Cl])[CH2]CCCCCCC`, the AC50 was 66.6 µM (active) in experiment [1]; 67 µM (active) in experiment [2]; 57.1 µM (active) in experiment [3]; 21.2 µM (active) in experiment [4]; 36.5 µM (active) in experiment [5]. Also, the result in experiment [6], in experiment [7] and in experiment [8] was inactive.
With `C1CN(P2(N3CC3)=NP(N3CC3)(N3CC3)=NP(N3CC3)(N3CC3)=N2)CCO1` (configuration not stated), the result in experiment [1], in experiment [2], in experiment [3], in experiment [5], in experiment [6] and in experiment [7] was inactive. In addition, in experiment [8], the result was inactive. The AC50 in experiment [4] is 23 µM (active).
For the compound `CC(=O)C(Cl)(Cl)Cl`, the result in experiment [1], in experiment [3], in experiment [5], in experiment [7] and in experiment [8] was inactive. For the same compound, the AC50 in experiment [2] was 1.29 µM (active); in experiment [4], 0.778 µM (active); in experiment [6] it was 1.52 µM (active).
Regarding `Clc1ccc(CCC(Cn2ccnc2)Sc2c(Cl)cccc2Cl)cc1` (configuration not stated), the compound was called inactive in experiment [1], in experiment [2], in experiment [3], in experiment [5], in experiment [6] and in experiment [7]. Also, the result in experiment [8] was inactive. Moreover, the AC50 in experiment [4] was 15.9 µM (active).
`CCC(C)(S(=O)(=O)CC)S(=O)(=O)CC`: the compound was called inactive in experiment [1], in experiment [2], in experiment [3], in experiment [4], in experiment [5] and in experiment [6]. Besides, the compound was called inactive in experiment [7] and in experiment [8].
On to `CCNc1nc(NC(C)C)nc(OC)n1`, for which the outcome in experiment [1], in experiment [2], in experiment [3], in experiment [4], in experiment [5] and in experiment [6] was inactive. The result in experiment [7] was inactive.
In the case of `Oc1ccc(Cl)c(Cl)c1`, the compound was called inactive in experiment [1], in experiment [2], in experiment [3], in experiment [4], in experiment [5] and in experiment [6]. Further, the result in experiment [7] and in experiment [8] was inactive.
For the compound `F/C(COc1ccc2c(c1)[nH]c1ccccc12)=C1/CN2CCC1CC2`, the compound was called inactive in experiment [1], in experiment [2], in experiment [3], in experiment [4], in experiment [6] and in experiment [7]. Besides, in experiment [8], the outcome was inactive. The AC50 in experiment [5] was 27.3 µM (active).
Turning to `CC(C)CON=O`, the compound was called inactive in experiment [1], in experiment [2], in experiment [3], in experiment [4], in experiment [5] and in experiment [6]. The call in experiment [7] and in experiment [8] was inactive.
Turning to `Nc1ccc(Cc2ccc(N)c(Cl)c2)cc1Cl`, the result in experiment [1], in experiment [5], in experiment [6], in experiment [7] and in experiment [8] was inactive. Further, the AC50 in experiment [2] is 68.5 µM (active); in experiment [3], 77.1 µM (active); in experiment [4], 71.5 µM (active).
Turning to `[O]=[Cd]`, the compound was classed as inactive in experiment [1], in experiment [2], in experiment [3], in experiment [4], in experiment [5] and in experiment [6]. Also, the result in experiment [7] and in experiment [8] was inactive.
Regarding `CCCCCCC(=O)CCCCCC/C=C/C[C@@H](O)[C@H](O)[C@@](N)(CO)C(=O)O`, the compound was called inactive in experiment [1], in experiment [2], in experiment [3], in experiment [4], in experiment [5] and in experiment [6]. Further, the result in experiment [7] and in experiment [8] was inactive.
As to `C#C[C@]1(OC(=O)CCCCCC)CC[C@H]2[C@@H]3CCC4=CC(=O)CC[C@@H]4[C@H]3CC[C@@]21C`, the AC50 in experiment [1] was 8.02 µM (active); in experiment [3], 23 µM (active). Further, the outcome in experiment [2], in experiment [4], in experiment [5], in experiment [6], in experiment [7] and in experiment [8] was inactive.
Regarding `O=[N+]([O-])c1ccccc1CCl`, the result in experiment [1], in experiment [2], in experiment [3], in experiment [4], in experiment [5] and in experiment [6] was inactive. Further, the result in experiment [7] and in experiment [8] was inactive.
As for `CO[C@]12CC[C@@]3(C[C@@H]1[C@](C)(O)C(C)(C)C)[C@H]1Cc4ccc(O)c5c4[C@@]3(CCN1CC1CC1)[C@H]2O5`, the AC50 is 75 µM (active) in experiment [1]; 70.3 µM (active) in experiment [3]; 86.6 µM (active) in experiment [4]; 60.6 µM (active) in experiment [5]; 84.8 µM (active) in experiment [8]. The result in experiment [2], in experiment [6] and in experiment [7] was inactive.

(Values after PubChem BioAssay (EPA / NIEHS).)
